Test results from PubChem BioAssay (NCI).
This is part of a sample that, as a whole, favours compounds with a hit. Of some 83,000 tested, about 20% had one in any assay.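 Negative percent growth values reflect cell death: -40 means 40% of the cells present at the start died, and -100 means all died.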 A number with no mark means an inactive call. The source made the active and inactive calls. Rule for the calls: active = growth percent below 10; inactive = the rest.

Each molecule was assayed on HL-60(TB) leukemia (assay: NCI-60 one-dose screen, 48 h (100 = growth as untreated, 0 = no growth, -100 = all killed)). Settings: 10 µM unless noted.

| Structure (SMILES) | growth |
| --- | --- |
| Cc1cc(C(NC(=O)C2CC3(CC(Nc4cccc5c4C(=O)N(C4CCC(=O)NC4=O)C5=O)C3)C2)c2ccc3c(c2)OC(F)(F)O3)c(O)c2ncccc12 (centres undefined) | -16.4% (active) |
| CC1=C(C(=O)Nc2ccccc2)C(c2cccc3ccccc23)n2c(nc3ccccc32)N1 (centres undefined) | 95% |
| Cc1ccc(NCC(=O)Nn2c(COc3ccccc3)nc3ccccc3c2=O)cc1 | 93.9% |
| CC(=O)Oc1ccccc1C(=O)Oc1ccc(C(=O)/C=C/c2ccncc2)cc1 | 3.04% (active) |
| CC(=O)OC[C@@]1(C)C2CC[C@]3(C)C(CC=C4C5CC(C)(C)CC[C@]5(C(=O)Nc5ccccc5)CC[C@]43C)[C@@]2(C)C[C@@H](OC(C)=O)[C@@H]1OC(C)=O (some centres undefined) | 22.6% |
| CC(=O)Nc1ccc(-c2cn(-c3cccc(C(=O)Nc4ccc(F)c(C(F)(F)F)c4)c3)nn2)cn1 | 62.8% |
| COc1ccc(-c2nc3cc(C)ccc3n2CC(=O)N=Nc2c(O)[nH]c3ccc(Cl)cc23)cc1 | 41.1% |
| CN(C(=O)CN1C(=O)/C(=C/c2ccco2)SC1=S)C1CCS(=O)(=O)C1 (centres undefined) | 81.6% |
| O=C(Nc1ccc(OCc2ccc(F)cc2)cc1)Nc1ccc(Cl)c(C(F)(F)F)c1 | -3.24% (active) |
| COc1cc2oc(-c3cccc(NC(=O)[C@H](CC(N)=O)NC(=O)OC(C)(C)C)c3)cc(=O)c2c(OC)c1OC | 67.2% |
| Cn1cc(-c2cc(N)n3nc(-c4c[nH]c5ccccc45)cc3n2)c2cc(Cl)ccc21 | -16.2% (active) |
| Cc1cc(Cl)ccc1NC(=O)Nc1ccc(-c2ccc3c(c2)NC(=O)/C3=C\c2ccc[nH]2)cc1 | 78.9% |
| O=C(c1ccc(O)cc1)C1[C@H](c2ccccc2Br)[C@@H](c2ccccc2)NC12C(=O)Nc1ccc(Br)cc12 (some centres undefined) | 33.6% |
| Nc1nc2cc(-c3ccc4ncnc(NCc5ccccc5)c4c3)ccc2o1 | -43.8% (active) |
| CCCCCCCCc1ccc(C(=O)Nc2ccc(C)cc2C(=O)O)cc1C | 102% |
| O=c1c2ccccc2nc(-c2ccccc2)n1/N=C/c1ccc2ccccc2c1 | 35.7% |
| O=C1Nc2ccc(Cl)cc2/C1=C/c1ccc(OCc2ccccn2)cc1 | 85% |

| Structure (SMILES) | growth |
| --- | --- |
| COc1cc(C=O)ccc1OC(=O)c1cc(-c2ccc(C)cc2)n(-c2ccc(S(C)(=O)=O)cc2)n1 | 83.4% |
| O=C(CSc1nnc(-c2c[nH]c3ccccc23)n1-c1ccccc1)c1ccc(Cl)cc1 | 88.9% |
| COc1cccc(-c2nc(Nc3ccc(S(N)(=O)=O)cc3)c3ccccc3n2)c1 | 35% |
| O=C(NNC(=O)c1ccc(OCc2nc3ccc(Cl)cc3[nH]2)cc1)Nc1ccc(Cl)c(C(F)(F)F)c1 | 74.8% |
| COc1ccc(/C=C2\C(=O)Nc3ccc(Cl)cc32)cc1OCc1ccccn1 | 64.7% |
| CN1CCc2c(sc3ncnc(N/N=C/c4cn(-c5ccccc5)nc4-c4ccc(Cl)cc4)c23)C1 | -12.4% (active) |
| N#Cc1c(NC(=O)c2cccc(C(F)(F)F)c2)sc2c1CCC(O)=C2 | 30% |
| CCOc1ccc(/C=N/NC(=O)Cn2nc(Cc3ccc(OC)cc3)c3onc(C)c3c2=O)cc1 | 57.5% |
| CC(=O)Nc1cccc(Nc2nc(NCc3ccccc3)c3ccccc3n2)c1 | -64% (active) |
| C[C@H](Nc1nc(NCCc2ccccc2)nc2ccccc12)c1ccccc1 | -48.2% (active) |
| OCCCNc1oc(-c2ccccc2)nc1[P+](c1ccccc1)(c1ccccc1)c1ccccc1 | -35.8% (active) |
| CN1CCN(Cc2ccc(NC(=O)c3cncc(C#Cc4cnc5ccc(N[C@@H]6CCOC6)nn45)c3)cc2C(F)(F)F)CC1 | -57.9% (active) |
| Cc1cccc(-c2nc(Nc3ccc(C)c(S(N)(=O)=O)c3)c3ccccc3n2)c1 | 26% |
| N#CC1=C(c2cccs2)Nc2c(c(-c3ccccc3)nn2-c2ccccc2)C12C(=O)Nc1ccc(Br)cc12 (centres undefined) | -7.78% (active) |
| CC(=O)Nc1ccc(-n2cnc3cc(-c4ccc(O)cc4)ccc32)cc1F | -10.2% (active) |
| COc1cccc(C(=O)CSc2nc(-c3ccc(OCc4ccccc4)c(OC)c3)c(C#N)c(=O)[nH]2)c1 | 97.2% |
| CCCCSc1nc(Nc2ccc(/C(C)=N/NC(N)=S)cc2)c(C#N)c(-c2ccc(OC)cc2)n1 | 92.2% |
